Most compounds without a hit are left out; they make up all but 2% or so of the library.
EP2 antag: human EP2 receptor antagonists, primary screen, TR-FRET cAMP, C6 glioma cells | Prostaglandin E2 receptor EP2 subtype (Homo sapiens), P43116 | 0.52% of 260,000 active | C6 glioma cells expressing human EP2; cells stimulated with saturating PGE2 | inhibition, % at 25 µM;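 active means percent inhibition above 40 after rounding to a whole number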;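 further: rat C6 glioma host cells with rolipram phosphodiesterase inhibitor present; the protocol text gives 20 µM as final concentration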
CHT PAM: CHT positive allosteric modulators, primary screen, cell-based, membrane potential dye, choline EC20. High affinity choline transporter 1 (Homo sapiens), Q9GZV3. CHT-expressing cells; stronger effect = higher value; LV-AA mutant CHT in HEK293 cells. 0.49% of 310,000 active. AID 488977, 2010. B-score at 10 µM;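 active means initial fluorescence not abnormally high and integrated response B-score, plate-corrected, over 3 SD above library mean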
Target sequence (Q9GZV3 whole entry, looked up): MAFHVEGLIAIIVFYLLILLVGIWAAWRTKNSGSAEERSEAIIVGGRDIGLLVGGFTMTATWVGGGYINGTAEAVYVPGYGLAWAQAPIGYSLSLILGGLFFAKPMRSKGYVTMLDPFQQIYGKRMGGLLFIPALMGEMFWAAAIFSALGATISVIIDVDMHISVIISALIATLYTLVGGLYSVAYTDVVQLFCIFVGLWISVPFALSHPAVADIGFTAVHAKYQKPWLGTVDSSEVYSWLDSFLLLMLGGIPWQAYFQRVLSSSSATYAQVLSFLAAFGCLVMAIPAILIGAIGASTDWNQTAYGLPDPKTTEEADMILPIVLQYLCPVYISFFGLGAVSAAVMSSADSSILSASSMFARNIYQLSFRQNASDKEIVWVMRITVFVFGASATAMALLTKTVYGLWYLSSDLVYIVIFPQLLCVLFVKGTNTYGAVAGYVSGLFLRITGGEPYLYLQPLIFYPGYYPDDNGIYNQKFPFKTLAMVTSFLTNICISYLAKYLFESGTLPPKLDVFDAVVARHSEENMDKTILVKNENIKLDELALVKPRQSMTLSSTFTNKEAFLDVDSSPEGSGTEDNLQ
CHT inh: inhibitors of human choline transporter CHT | 0.86% of 310,000 active | High affinity choline transporter 1 (Homo sapiens), Q9GZV3 | CHT-expressing cells, membrane potential dye, choline response; stronger effect = lower value | AID 488975, 2010 | B-score at 10 µM;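 active means B-score over 3 SD under the library average, and starting fluorescence ratio not unusually high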;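 further: choline stimulus applied at its EC90 after an EC20 pre-addition; B-score computed on integrated fluorescence ratio after choline addition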
EP2 mod: EP2 receptor modulators, cAMP readout, primary screen, cell-based, HTRF cAMP, PGE2 stimulation | EP2-expressing cells, cAMP HTRF FRET, PGE2 co-stimulation | AID 940, 2007 | induction, % at 25 µM | Prostaglandin E2 receptor EP2 subtype (Homo sapiens), P43116 | 0.83% of 260,000 active;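 active means compounds whose cAMP rise, as percent of the full-agonist control response, exceeds 60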;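 further: rat C6 glioma line stably carrying human EP2 under a CMV promoter; the protocol text gives 20 µM as final concentration; 100% = response of wells given 1 µM PGE2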
CHT inh conf: CHT inhibitors, confirmation, cell-based, membrane potential dye, duplicate | shares compounds with CHT inh | AID 493221, 2011 | CHT-expressing cells, choline membrane potential dye; LV-to-AA substituted CHT, HEK293 cells | 70% of 2,400 active | CHT activity remaining % of control (stronger effect = lower value), % at 10 µM;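 active means choline transporter activity left, mean of duplicates at 10 µM, below buffer-only control mean minus 3 SD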;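 further: depolarization triggered by choline at its EC90 following an EC20 pre-addition; 0% = hemicholinium-3 full block and 100% = buffer-only control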
HEK293 MPD ctr: membrane potential effects in parental HEK293, counter-screen for CHT inhibitor project, cell-based, membrane potential dye; choline response; active = decrease or increase beyond buffer ±3SD; membrane potential ratio readout (active if shifted either direction beyond buffer ±3SD; no single direction) at 10 µM; 4% of 2,400 active; shares compounds with CHT inh;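 further: parental cells lack the transporter so any hit is non-specific; ratio is peak minus trough fluorescence over baseline after EC90 choline challenge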
* marks the source's active call; other numbers are inactive results; i = inactive; . = not tested or not shown.

SMILES	EP2 antag	CHT PAM	CHT inh	EP2 mod	CHT inh conf	HEK293 MPD ctr
CC1=NN(C(N)=S)C(=O)C1N=Nc1c(Br)cc(Br)cc1Br (stereo unspecified)	.	i	-7.7*	.	31%*	i
CCC(c1nnnn1Cc1ccco1)N(Cc1cc2cc(C)c(C)cc2[nH]c1=O)C1CCCC1 (stereo unspecified)	13	.	.	-16	.	.
O=C(O)c1ccc(-n2cnnn2)cc1O	7	.	.	-40	.	.
COC(=O)c1ccc(C2Nc3ccccc3-c3cc(C)nn32)cc1 (stereo unspecified)	10	.	.	19	.	.
Brc1ccc(C2=Nc3ccccc3C(c3ccncc3)=NN2)cc1	4	i	-11*	12	i	i
O=C(CSc1ncc(-c2ccc(F)cc2)[nH]1)Nc1ccc2c(c1)OCO2	11	.	.	-64	.	.
Cc1ccc2c(c1)c(CC(=O)Nc1ccc(C)c(F)c1)c(C(=O)O)n2C	6	i	-5.4*	19	63%*	i
O=C(O)c1cnn(-c2nc(-c3ccc(Br)cc3)cs2)c1C(F)(F)F	.	i	-8.9*	.	i	i
Cc1ccc(-c2csc3ncn(CC#N)c(=O)c23)cc1	4	i	-5.6*	-7	50%*	i
O=C(CN(C(=O)Cn1nnc(-c2ccc(F)cc2)n1)c1ccc2c(c1)OCCO2)NC1CCCC1	8	.	.	-16	.	.
Cc1ccc2c(c1)N(CC(=O)NC1CCC(C)CC1)C(=O)CO2 (stereo unspecified)	3	i	-5.9*	14	i	i
CC1=C(C(=O)Nc2cccc(C(=O)NC3CCCC(C)C3C)c2)SCCO1 (stereo unspecified)	.	i	-5.6*	.	57%*	i
CCOC(=O)CN1C(=O)S/C(=C/c2ccc(N3CCCCC3)o2)C1=O	10	i	i	-8	.	.
OC(c1ccccc1)C1CN(Cc2ccccc2)CCC1(O)c1ccccc1 (stereo unspecified)	11	i	i	12	.	.
CCC(c1nnnn1C(C)(C)CC)N(CCO)Cc1cc2cc(C)ccc2[nH]c1=O (stereo unspecified)	21	.	.	4	.	.
C/C=C(\C)CN1CCC(Oc2cccc(C(=O)NCc3ccccn3)c2)CC1	.	i	-9.1*	.	21%*	i
Fc1ccc(NC(=S)Nc2ccc(F)c(Cl)c2)cc1Cl	16	i	-6.1*	-31	36%*	i
O=S(=O)(O)CCCSc1nc2ccccc2s1 (tested in a mixture with another compound)	5	.	.	-40	.	.
O=C(OCc1nc2ccsc2c(=O)[nH]1)c1ccc(Cl)s1	.	i	-11*	.	5.9%*	i
O=C(C1Cc2ccccc2CN1S(=O)(=O)c1ccc(F)cc1)N1CCCCC1 (stereo unspecified)	3	i	-6.3*	34	3.1%*	i
O=C(Cc1ccc(-n2cnnn2)cc1)N1CCC(O)(c2ccccn2)CC1	.	.	.	-10	.	.
COc1ccc(C(=O)N2CCCC(c3ccnc4cc(C)nn34)C2)cc1OC (stereo unspecified)	.	.	.	-15	.	.
CCCCOc1ccc(C(=O)NCC(=O)OC2CCOC2=O)cc1 (stereo unspecified)	.	i	-5*	13	i	i
CC(C)CNS(=O)(=O)c1ccc(CCC(=O)N2CCN(Cc3ccc4c(c3)OCO4)CC2)cc1	17	i	-5.6*	0	62%*	i
COc1cccc(=O)c2c(C)n(-c3ccc4c(c3)OCO4)c(C)c12	7	.	.	0	.	.
SMILES	EP2 antag	CHT PAM	CHT inh	EP2 mod	CHT inh conf	HEK293 MPD ctr
CCOc1ccc(Nc2ccc([N+](=O)[O-])c3nonc23)cc1	.	i	i	.	.	.
CCCCN1C(=O)C(O)(CC(=O)c2ccco2)c2cc(Br)ccc21 (stereo unspecified)	8	i	-5.6*	51	i	i
Cn1c(=O)c2c(nc(SCC(=O)N3CCCCCC3)n2C)n(C)c1=O	13	i	-5.7*	-5	i	i
C=C(C)Cn1c(N2CCCC(C)C2)nc2c1c(=O)[nH]c(=O)n2C (stereo unspecified)	11	.	.	8	.	.
COc1cccc(CN2CCN(C(=O)c3cc(C)[nH]c3C)[C@@H](C)C2)c1	.	.	.	-17	.	.
COc1ccc(NC(=O)c2ccc(C3SCC(=O)N3Cc3ccco3)cc2)cc1 (stereo unspecified)	1	.	.	-143	.	.
CCOc1ccc(-n2c(SCC(=O)Nc3ccccc3C)nnc2-c2cccnc2)cc1	23	.	.	-16	.	.
O=C(O)CSc1cc(C(=O)c2ccccc2O)cn2c(=O)c3c(-c4ccccc4)csc3nc12	8	i	-7*	61*	30%*	i
CC1Oc2ccccc2N(Cc2ccccc2Cl)C1=O (stereo unspecified)	8	i	i	50	.	.
O=C1C(Cl)=C(NS(=O)(=O)c2ccc([N+](=O)[O-])cc2)C(=O)c2ccccc21	3	i	-5.8*	11	49%*	2.3*
O=C(NC1CCCCCC1)C1c2ccccc2C(=O)N1Cc1ccco1 (stereo unspecified)	8	i	-5.7*	-4	i	-8.3*
CC(C)NC[C@@H](O)c1ccc(O)c2ncccc12	11	.	.	17	.	.
COc1cc(NS(=O)(=O)c2ccc(NC(=S)NC(=O)c3ccco3)cc2)nc(OC)n1	21	i	i	-17	.	.
Cc1ccc(Oc2ccc(S(=O)(=O)NCC(C)(C)N3CCOCC3)cc2)cc1	.	i	-6.4*	.	40%*	i
CCCCNc1ncnc2c1cnn2-c1ccccc1	5	i	-5.4*	-18	i	i
O=C(CCN1C(=O)/C(=C\c2cccc(Br)c2)SC1=S)NCCCN1CCOCC1	15	i	-5.6*	-95	69%*	i
CC(C)CN1CCC(Oc2cccc(C(=O)NCCc3ccccc3)c2)CC1	.	i	-12*	.	21%*	i
O=c1[nH]c2cc3c(cc2cc1C(c1nnnn1Cc1ccccc1)N1CCCC1)OCO3 (stereo unspecified)	3	.	.	-23	.	.
COc1ccc(C(=O)Nc2cc(-c3nc4ccccc4o3)ccc2C)cc1OC	5	.	.	-36	.	.
Cc1cccc2cc(CN(C3CCCC3)S(=O)(=O)c3cccc4nsnc34)c(=O)[nH]c12	9	.	.	10	.	.
O=C(C1CCCN(c2ncnc3c2nc2n3CCCCC2)C1)N1CCN(c2ccc(Cl)cc2)CC1 (stereo unspecified)	.	i	-7.8*	.	40%*	i
COc1ccccc1Nc1nnc(SCC2CCCCO2)s1 (stereo unspecified)	3	i	-6.3*	-48	57%*	i
CCOC(=O)c1sc(=S)n(CC)c1NC(=O)C1CC1	4	i	-6.1*	12	71%*	i
Oc1[nH]c2ccc(Br)cc2c1N=NC(=S)Nc1ccc(F)cc1	12	i	i	-2	.	.

Screening results: PubChem BioAssay, several laboratories
